# Assay results taken from PubChem BioAssay (Tox21).
# Values without a mark were called inactive. Inconclusive results are not listed. Entries that show only a call come without a potency. Activity calls are given as the source filed them. Unless noted, the call rests on the fitted dose curve; in most records, active means well fitted curve in the direction sought with a large enough effect in the repeat runs; inconclusive means weak or mixed curves; inactive means no such curve, though single readings can be large; an effect the other way counts as inactive or inconclusive.
# Tests used:
# [1] = qHTS assay for small molecule agonists of the p53 signaling pathway (AID 651631; calls by dose curve; further: nearly all actives have a fitted effect of over 15% in size; further: potency means the concentration at half of the fitted maximal effect)
# In short: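 p53RE-bla HCT-116 cells; compounds 16 h, 37 °C; LiveBLAzer B/G FRET substrate 2 h RT; fluorescence intensity read-out, qHTS format.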
# [2] = qHTS assay for small molecule agonists of the p53 signaling pathway - cell viability (AID 651633; calls by dose curve;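 further: p53RE-bla HCT reporter cells with a stable beta-lactamase p53 reporter; series mostly up to about 83 µM; nearly all actives have a fitted effect of over 30% in size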)
# In short: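 Viability counter-read: CellTiter-Glo luminescence (30 min, room temperature) in the same p53RE-bla plates. These plates had been exposed to compounds for 16 h at 37 C.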
# [3] = qHTS assay for small molecules that induce genotoxicity in human embryonic kidney cells expressing luciferase-tagged ATAD5 - cell viability (AID 651634; calls by dose curve; further: nearly all actives have a fitted effect of over 25% in size; further: potency means the concentration at half of the fitted maximal effect)
# In short: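 15.5 hr compound or vehicle exposure of HEK293T cells expressing luciferase-tagged ATAD5 at 37C; live-cell protease activity is read by fluorescence after 30 min of CellTiter-Fluor.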
# [4] = qHTS assay for small molecule disruptors of the mitochondrial membrane potential - cell viability (AID 720634; calls by dose curve; further: nearly all actives have a fitted effect of over 20% in size; further: potency means the concentration at half of the fitted maximal effect;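 on activity change, negative = cytotoxicity: human HepG2 liver cancer cells; series mostly up to about 83 µM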)
# In short: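 In this qHTS format, HepG2 cells plated overnight were pinned with compound, incubated 1 hr, and assayed for ATP luminescence with CellTiter-Glo after m-MPI dye addition.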
# [5] = qHTS assay for small molecule disruptors of the mitochondrial membrane potential (AID 720635); further: potency means the concentration at half of the fitted maximal effect
# In short: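 Mitochondrial membrane potential tracked with Mito-MPS dye, red aggregates (ex 540/em 590 nm) against green monomers (ex 490/em 535 nm). Compound treatment 1 hr at 37C, dye 30 min in HepG2.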
# [6] = qHTS assay to test for compound auto fluorescence at 590 nm (red) in HepG2 cells (AID 720674)
# In short: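 1 hr compound incubation on HepG2 cells, 37 C, 5% CO2; plate read ex 540 nm / em 590 nm; intensities reported as Rose Bengal sodium equivalents.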
# [7] = qHTS assay to test for compound auto fluorescence at 535 nm (green) in HepG2 cells (AID 720675)
# [8] = qHTS assay to test for compound auto fluorescence at 460 nm (blue) in HEK293 cells (AID 720678); further: potency means the concentration at half of the fitted maximal effect
# In short: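 HEK293, 2,000 cells/well, 10% dialyzed FBS; attach 4-5 hr 37C; pin compound or DMSO; o/n 37C/5% CO2; fluorescence 405/460 nm; triamterene-equivalent units.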
# [9] = qHTS assay to test for compound auto fluorescence at 590 nm (red) in HEK293 cells (AID 720679)
# In short: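 Intensity at 540nm excitation and 590nm emission is reported as Rose Bengal sodium-equivalent autofluorescence. Measurements followed overnight exposure (37C, 5% CO2) of HEK293 cells, 2,000 per well, to 23 nL compound.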
# [10] = qHTS assay for small molecules that induce genotoxicity in human embryonic kidney cells expressing luciferase-tagged ATAD5 (AID 651632); further: nearly all actives have a fitted effect of over 15% in size
# In short: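 Concentration-response screen for ATAD5 upregulation in HEK293T luciferase reporter cells; 16 hr treatment at 37C, then luminescence after 30 min with Amplite at room temperature.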
# Tags describe the fitted curve by direction and shape or compound fluorescence and quenching.
smiles,measurement,setting,value
O=[N+]([O-])c1ccccc1-c1ccccc1,Potency,[1],inactive
same,Potency,[2],inactive
same,Potency,[3],inactive
same,Potency,[4],inactive
same,Potency,[5],inactive
same,outcome,[6],inactive
same,Potency,[7],inactive
same,Potency,[8],inactive
same,outcome,[9],inactive
CCCC[N+]1(C)CCCC1 (tested in a mixture with another compound),Potency,[1],inactive
same,Potency,[10],inactive
same,Potency,[3],inactive
same,Potency,[4],inactive
same,outcome,[6],inactive
same,Potency,[7],inactive
same,Potency,[8],inactive
same,outcome,[9],inactive
CCN(CC)CCN1C(=O)CN=C(c2ccccc2F)c2cc(Cl)ccc21,Potency,[1],inactive
same,Potency,[10],inactive
same,Potency,[2],inactive
same,Potency,[4],inactive
same,outcome,[6],inactive
same,Potency,[7],inactive
same,Potency,[8],inactive
same,outcome,[9],inactive
N#Cc1c[nH]cc1-c1cccc2c1OC(F)(F)O2,Potency,[1],8.63 µM (active)
same,Potency,[10],inactive
same,Potency,[3],inactive
same,Potency,[4],5.45 µM (active)
same,Potency,[5],2.17 µM (active)
same,Potency,[7],inactive
same,outcome,[9],inactive
CCOC(=O)CCN(SN(C)C(=O)Oc1cccc2c1OC(C)(C)C2)C(C)C,Potency,[1],inactive
same,Potency,[10],inactive
same,Potency,[2],inactive
same,Potency,[3],inactive
same,outcome,[6],inactive
same,Potency,[7],inactive
same,Potency,[8],inactive
same,outcome,[9],inactive
CC(Cc1ccc2c(c1)OCO2)NO (configuration not stated),Potency,[1],inactive
same,Potency,[2],inactive
same,Potency,[3],inactive
same,Potency,[4],inactive
same,outcome,[6],inactive
same,Potency,[7],inactive
same,Potency,[8],inactive
same,outcome,[9],inactive
Nc1ccccc1-c1ccccc1,Potency,[1],inactive
same,Potency,[10],inactive
same,Potency,[2],inactive
same,Potency,[4],inactive
same,outcome,[6],inactive
same,Potency,[7],inactive
same,outcome,[9],inactive
CC1CN1 (configuration not stated),Potency,[1],inactive
same,Potency,[2],inactive
same,Potency,[4],inactive
same,Potency,[5],inactive
same,outcome,[6],inactive
same,Potency,[7],inactive
same,outcome,[9],inactive
Cc1cc(C2CC2)nc(Nc2ccccc2)n1,Potency,[1],inactive
same,Potency,[2],inactive
same,Potency,[3],inactive
same,outcome,[6],inactive
same,Potency,[7],inactive
same,outcome,[9],inactive
BrCC(Br)(Br)Br,Potency,[1],7.11 µM (active)
same,Potency,[2],inactive
same,Potency,[4],inactive
same,outcome,[6],inactive
same,Potency,[7],inactive
same,Potency,[8],inactive
same,outcome,[9],inactive
CC(Cl)CCl (configuration not stated),Potency,[1],inactive
same,Potency,[10],inactive
same,Potency,[3],inactive
same,Potency,[4],inactive
same,Potency,[5],inactive
same,outcome,[6],inactive
same,Potency,[7],inactive
same,Potency,[8],inactive
same,outcome,[9],inactive
CN1CCc2cc3c(cc2C1O)OCO3 (configuration not stated),Potency,[1],61.5 µM (active)
same,Potency,[10],inactive
same,Potency,[4],inactive
same,outcome,[6],inactive
same,Potency,[7],inactive
same,Potency,[8],35.5 µM [fluorescent] (active)
same,outcome,[9],inactive
CC1=C2C[C@H]3[C@@H](CC=C4C[C@@H](O)CC[C@@]43C)[C@@H]2CC[C@]12O[C@@H]1C[C@H](C)CN[C@H]1[C@H]2C,Potency,[1],inactive
same,Potency,[10],inactive
same,Potency,[2],inactive
same,Potency,[3],inactive
same,Potency,[7],inactive
same,Potency,[8],inactive
same,outcome,[9],inactive
COc1ccc2c(c1OC)C(=O)O[C@@H]2[C@H]1c2cc3c(cc2CCN1C)OCO3,Potency,[1],inactive
same,Potency,[2],inactive
same,Potency,[3],inactive
same,Potency,[4],inactive
same,outcome,[6],inactive
same,Potency,[7],inactive
same,Potency,[8],inactive
same,outcome,[9],inactive
CCC[CH2][Sn]([CH2]CCC)([O]C(C)=O)[O]C(C)=O,Potency,[1],1.95 µM (active)
same,Potency,[2],inactive
same,Potency,[3],1.23 µM (active)
same,Potency,[4],inactive
same,Potency,[5],15.5 µM (active)
same,outcome,[6],inactive
same,Potency,[7],inactive
same,Potency,[8],inactive
same,outcome,[9],inactive
COCCC#N,Potency,[1],inactive
same,Potency,[10],inactive
same,Potency,[3],inactive
same,Potency,[4],inactive
same,Potency,[5],inactive
same,outcome,[6],inactive
same,Potency,[7],inactive
same,Potency,[8],inactive
same,outcome,[9],inactive
Clc1ccc(C2(Cn3cncn3)OCCO2)c(Cl)c1,Potency,[1],inactive
same,Potency,[10],inactive
same,Potency,[3],inactive
same,Potency,[4],inactive
same,Potency,[5],inactive
same,outcome,[6],inactive
same,Potency,[7],inactive
same,Potency,[8],inactive
same,outcome,[9],inactive
Clc1c(Cl)c(Cl)c(Cl)c(Cl)c1Cl,activation,[1],-4.73% [at 8.3 µM]
same,activation,[10],3.25% [at 8.08 µM]
same,"activity, negative = cytotoxicity",[3],8.7% [at 8.08 µM]
same,"activity change, negative = cytotoxicity",[4],3.14% [at 8.08 µM]
same,"fluorescence, relative to Rose Bengal",[6],-0.0012% [at 3.72 µM]
same,"fluorescence, % of fluorescein control",[7],-0.0433% [at 3.72 µM]
same,"fluorescence, % of fluorescent control",[9],-0.0042% [at 3.72 µM]
C#CC1(O)CCCCC1,Potency,[1],inactive
same,Potency,[2],inactive
same,Potency,[3],inactive
same,Potency,[4],inactive
same,outcome,[6],inactive
same,Potency,[7],inactive
same,Potency,[8],inactive
same,outcome,[9],inactive
O=Cc1ccccc1,Potency,[1],inactive
same,Potency,[10],inactive
same,Potency,[3],inactive
same,Potency,[4],inactive
same,Potency,[5],inactive
same,outcome,[6],inactive
same,Potency,[7],inactive
same,Potency,[8],inactive
same,outcome,[9],inactive
CSC1=N[C@@](C)(c2ccccc2)C(=O)N1Nc1ccccc1,Potency,[1],inactive
same,Potency,[2],inactive
same,Potency,[3],inactive
same,Potency,[5],61.1 µM (active)
same,outcome,[6],inactive
same,Potency,[7],inactive
same,Potency,[8],inactive
same,outcome,[9],inactive
O=P(Cl)(Cl)Cl,Potency,[1],inactive
same,Potency,[2],inactive
same,Potency,[3],inactive
same,Potency,[4],inactive
same,Potency,[5],inactive
same,outcome,[6],inactive
same,Potency,[7],inactive
same,Potency,[8],inactive
same,outcome,[9],inactive
CNC(C)(C)Cc1ccccc1,Potency,[1],inactive
same,Potency,[2],inactive
same,Potency,[3],inactive
same,Potency,[4],inactive
same,"fluorescence, relative to Rose Bengal",[6],-0.065% [at 18.6 µM]
same,"fluorescence, % of fluorescein control",[7],-0.216% [at 18.6 µM]
same,"fluorescence, % of triamterene",[8],0.0048% [at 18.6 µM]
same,"fluorescence, % of fluorescent control",[9],0.101% [at 18.6 µM]
CO/N=C(\C(=O)OC)c1ccccc1CO/N=C(\C)c1cccc(C(F)(F)F)c1,Potency,[1],1.09 µM (active)
same,Potency,[10],inactive
same,Potency,[3],inactive
same,Potency,[4],21.7 µM (active)
same,Potency,[5],9.69 µM (active)
same,outcome,[6],inactive
same,Potency,[7],inactive
same,Potency,[8],inactive
same,outcome,[9],inactive
C[N+]1(C)[C@@H]2CC[C@H]1CC(OC(=O)C(CO)c1ccccc1)C2 (some centres not stated),Potency,[1],inactive
same,Potency,[10],inactive
same,Potency,[3],inactive
same,Potency,[4],inactive
same,Potency,[5],inactive
same,outcome,[6],inactive
same,Potency,[7],inactive
same,Potency,[8],inactive
same,outcome,[9],inactive
[O]=[Cr][O][Cr]=[O],Potency,[1],inactive
same,Potency,[10],inactive
same,Potency,[3],inactive
same,outcome,[6],inactive
same,Potency,[7],inactive
same,Potency,[8],inactive
same,outcome,[9],inactive
